From PMC7826789 (International Journal of Molecular Sciences, 2021) come the findings set out here.

Test systems include CSNK2A2; DAPK1; DAPK2; DAPK3; DDR1; DDR2.
Common to all, as to conditions: Compound Concentration (nM):1000
In the next assay the test system is T1, CTK.
T1 construct: gene MATK

In a further assay the test system is T2, DCAMKL1.
T2 construct: gene DCLK1

In the next assay the test system is T3, DCAMKL2.
T3 construct: gene DCLK2

Another assay deals with T4, DCAMKL3.
T4 construct: gene DCLK3
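Further: KINOMEscan scanMAX binding as percent activity remaining versus control; lower means stronger binding.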

Turning to `CC1=C(C(=O)Nc2ccc3[nH]ncc3c2)C(c2ccc3ccccc3c2)CC(=O)N1` (centres unmarked) [GSK270822A], the “Percent Control” value with CSNK2A2 is 80%; in the assay with CTK, 54%; in the assay with DAPK1 it was 95%; in the assay on DAPK2, 100%; in the assay with DAPK3, 100%; with DCAMKL1, 90%. Besides, the “Percent Control” value with DCAMKL2 was 74%; with DCAMKL3, 94%; in the assay on DDR1 it was 79%; in the assay with DDR2, 90%.

For `COC(=O)Nc1nc2ccc(Oc3ccc(NC(=O)Nc4cc(C(F)(F)F)ccc4F)cc3)cc2s1.Cl` [GW693917A], the “Percent Control” value in the assay on CSNK2A2 is 68%; in the assay on CTK, 91%; with DAPK1, 95%; in the assay with DAPK2, 100%; in the assay with DAPK3 it was 100%; in the assay with DCAMKL1, 95%. Besides, the “Percent Control” value is 86% with DCAMKL2, 100% in the assay on DCAMKL3, 0% in the assay with DDR1 and 5.8% in the assay with DDR2.

As to `CCS(=O)(=O)c1ccc(OC)c(Nc2ncc(-c3cccc(OC)c3)o2)c1` [GW580509X], the “Percent Control” value in the assay with CSNK2A2 is 4.4%; in the assay on CTK it was 100%; in the assay with DAPK1, 100%; in the assay with DAPK2 it was 90%; in the assay with DAPK3, 100%; in the assay with DCAMKL1, 81%. Moreover, the “Percent Control” value in the assay on DCAMKL2 is 100%; with DCAMKL3, 100%; in the assay with DDR1 it was 59%; in the assay on DDR2, 100%.

As to `NS(=O)(=O)c1ccc(N/N=C2\C(=O)Nc3ccc(C(=O)NCc4ccncc4)cc32)cc1` [GW300657X], the “Percent Control” value in the assay on CSNK2A2 was 28%; in the assay on CTK it was 97%; in the assay on DAPK1, 63%; in the assay with DAPK2, 65%; with DAPK3, 51%; in the assay with DCAMKL1 it was 67%. The “Percent Control” value is 83% in the assay with DCAMKL2, 72% in the assay with DCAMKL3, 100% in the assay on DDR1 and 89% in the assay on DDR2.

On to `COc1cc2ncn(-c3cc(O[C@H](C)c4ccccc4Cl)c(C(N)=O)s3)c2cc1OC` [GSK237701A], for which the “Percent Control” value with CSNK2A2 is 34%; with CTK, 78%; in the assay with DAPK1, 55%; in the assay with DAPK2, 81%; in the assay on DAPK3, 79%; with DCAMKL1, 77%. Moreover, the “Percent Control” value in the assay with DCAMKL2 is 100%; in the assay with DCAMKL3 it was 100%; in the assay with DDR1, 100%; with DDR2, 74%.

Turning to `COc1cc2ncnc(Nc3ccc4c(cnn4Cc4ccccc4)c3)c2cc1OC.Cl` [GW282449A], the “Percent Control” value with CSNK2A2 is 100%; with CTK, 84%; in the assay on DAPK1 it was 100%; with DAPK2, 100%; in the assay on DAPK3, 100%; with DCAMKL1, 100%. Besides, the “Percent Control” value in the assay with DCAMKL2 was 100%; in the assay with DCAMKL3, 100%; in the assay with DDR1 it was 91%; in the assay with DDR2, 100%.

With `COc1cc(C)c(N(C)C(=O)CN(C)C)cc1Nc1nc(Nc2cccc(F)c2C(N)=O)c2cc[nH]c2n1` [GSK2219385], the “Percent Control” value with CSNK2A2 was 81%; in the assay with CTK, 100%; with DAPK1, 85%; with DAPK2, 73%; in the assay with DAPK3, 71%; with DCAMKL1, 78%. Moreover, the “Percent Control” value in the assay on DCAMKL2 was 100%; with DCAMKL3 it was 100%; in the assay on DDR1 it was 78%; in the assay on DDR2 it was 100%.

For the molecule `CN1CCN(C(=O)c2ccc(NC(=O)Nc3ccc(N(C)c4ccnc(Nc5ccc(CS(C)(=O)=O)cc5)n4)cc3)cc2)CC1.Cl` [GW830263A], the “Percent Control” value in the assay on CSNK2A2 was 63%; in the assay with CTK, 100%; in the assay with DAPK1 it was 95%; in the assay on DAPK2, 100%; in the assay on DAPK3 it was 100%; in the assay with DCAMKL1 it was 97%. Also, the “Percent Control” value with DCAMKL2 was 79%; in the assay with DCAMKL3 it was 100%; in the assay with DDR1 it was 0%; with DDR2, 0%.

Take `COc1cc(C=NNc2ncnc3c2cnn3-c2ccccc2)ccc1O` [GW513184X]: the “Percent Control” value in the assay on CSNK2A2 was 5.6%; in the assay with CTK it was 100%; in the assay on DAPK1, 100%; in the assay on DAPK2, 100%; in the assay on DAPK3, 100%; in the assay on DCAMKL1 it was 90%. Further, the “Percent Control” value in the assay on DCAMKL2, in the assay with DCAMKL3, in the assay with DDR1 and in the assay with DDR2 was 100% throughout.

On to `C/C(Nc1ccc(S(N)(=O)=O)cc1)=C1/C(=O)Nc2ccccc21` [GW335962X], for which the “Percent Control” value in the assay on CSNK2A2 is 21%; with CTK, 84%; with DAPK1, 94%; in the assay on DAPK2, 93%; in the assay with DAPK3, 96%; with DCAMKL1, 80%. Moreover, the “Percent Control” value is 80% in the assay with DCAMKL2, 100% in the assay on DCAMKL3, 95% with DDR1 and 100% with DDR2.

With `NS(=O)(=O)c1ccc(N/N=C2\C(=O)Nc3ccc(-c4cnco4)cc32)cc1` [GW276655], the “Percent Control” value in the assay with CSNK2A2 was 7%; with CTK it was 78%; in the assay with DAPK1 it was 60%; with DAPK2 it was 70%; with DAPK3, 56%; in the assay on DCAMKL1 it was 78%. Besides, the “Percent Control” value was 87% in the assay with DCAMKL2, 100% in the assay with DCAMKL3, 100% in the assay with DDR1 and 100% in the assay with DDR2.

`Cl.O=S1CCN(Cc2ccc(-c3ccc4ncnc(Nc5ccc(OCc6ccccc6)c(F)c5)c4c3)o2)CC1` [GW576924A]: the “Percent Control” value is 100% with CSNK2A2; 100% in the assay on CTK; 100% with DAPK1; 100% in the assay with DAPK2; 100% in the assay with DAPK3; 89% in the assay on DCAMKL1. The “Percent Control” value with DCAMKL2, in the assay on DCAMKL3, in the assay on DDR1 and in the assay on DDR2 was 100% in each case.

On to `CN(C)CCNC(=O)Nc1ccc(N(C)c2ccnc(Nc3ccc(CS(C)(=O)=O)cc3)n2)cc1.Cl` [GW830900A], for which the “Percent Control” value in the assay on CSNK2A2 is 62%; in the assay with CTK, 86%; in the assay with DAPK1, 94%; in the assay with DAPK2, 100%; in the assay with DAPK3, 100%; in the assay with DCAMKL1 it was 89%. Besides, the “Percent Control” value in the assay on DCAMKL2 was 100%; with DCAMKL3 it was 100%; in the assay with DDR1 it was 73%; in the assay on DDR2, 17%.

On to `COc1cc(N2CCN(C(C)C)CC2)ccc1Nc1nc(Nc2ccc(F)cc2C(=O)NC[C@@H](O)CO)c2cc[nH]c2n1` [GSK1392956A], for which the “Percent Control” value in the assay on CSNK2A2 was 88%; with CTK it was 95%; in the assay with DAPK1 it was 13%; in the assay on DAPK2, 6.8%; in the assay on DAPK3, 4.3%; in the assay on DCAMKL1, 78%. In addition, the “Percent Control” value was 100% in the assay on DCAMKL2, 100% in the assay with DCAMKL3, 98% in the assay with DDR1 and 100% with DDR2.

For `NS(=O)(=O)c1ccc(N/N=C2\C(=O)Nc3ccc(Cl)cc32)cc1` [GW280670X], the “Percent Control” value in the assay on CSNK2A2 was 54%; in the assay with CTK it was 100%; in the assay on DAPK1, 100%; in the assay on DAPK2 it was 100%; in the assay on DAPK3, 100%; in the assay with DCAMKL1, 94%. Also, the “Percent Control” value in the assay with DCAMKL2, in the assay with DCAMKL3, with DDR1 and with DDR2 was 100% each time.

For `COc1cc(/C=N/Nc2ncnc3[nH]ncc23)ccc1O` [GW578748X], the “Percent Control” value was 7.7% in the assay with CSNK2A2; 97% with CTK; 78% with DAPK1; 75% with DAPK2; 48% in the assay on DAPK3; 68% in the assay on DCAMKL1. Also, the “Percent Control” value in the assay on DCAMKL2 is 100%; in the assay with DCAMKL3, 68%; with DDR1, 100%; in the assay with DDR2 it was 100%.

For `NS(=O)(=O)c1ccc(N/N=C2\C(=O)Nc3ccc(C(=O)NCCc4c[nH]cn4)cc32)cc1` [GW300660X], the “Percent Control” value in the assay on CSNK2A2 was 1.4%; in the assay on CTK, 100%; in the assay on DAPK1 it was 44%; with DAPK2, 100%; with DAPK3 it was 15%; in the assay with DCAMKL1 it was 65%. In addition, the “Percent Control” value with DCAMKL2, in the assay with DCAMKL3, in the assay with DDR1 and in the assay with DDR2 was 100% each time.

On to `Cl.O=C(Nc1ccc(Oc2ccc3[nH]c(NC(=O)c4ccco4)nc3c2)cc1)Nc1cc(C(F)(F)F)ccc1F` [GW683134A], for which the “Percent Control” value in the assay on CSNK2A2 was 91%; in the assay with CTK, 100%; in the assay on DAPK1, 100%; with DAPK2, 83%; in the assay with DAPK3 it was 89%; in the assay with DCAMKL1, 87%. Moreover, the “Percent Control” value with DCAMKL2 is 100%; with DCAMKL3, 82%; in the assay on DDR1 it was 0%; in the assay with DDR2, 5.1%.

Turning to `NS(=O)(=O)c1ccc(Nc2ncc(-c3ccccc3)o2)cc1` [GW572399X], the “Percent Control” value is 53% with CSNK2A2; 100% in the assay with CTK; 100% with DAPK1; 100% in the assay on DAPK2; 100% with DAPK3; 83% in the assay on DCAMKL1. The “Percent Control” value in the assay with DCAMKL2, in the assay with DCAMKL3, in the assay with DDR1 and in the assay with DDR2 was 100% in each case.

Regarding `CCc1ccc(Oc2nccc(-c3c(-c4ccc(F)cc4)ncn3C3CCNCC3)n2)cc1` [SB-242719], the “Percent Control” value is 69% in the assay on CSNK2A2; 89% in the assay with CTK; 92% with DAPK1; 74% with DAPK2; 69% with DAPK3; 77% with DCAMKL1. Further, the “Percent Control” value in the assay on DCAMKL2 was 81%; with DCAMKL3, 100%; in the assay on DDR1, 73%; with DDR2 it was 94%.
